Data reported in PubChem BioAssay (EPA / NIEHS).
Several values for one entry are separate records, joined by “and”; a condition that tells them apart may be missing. Equal entries are not always repeated. Activity calls are given as the source filed them. How the source made its calls: active means hit-call score of the fitted dose curve at least 0.9, where 1 is the maximum; inconclusive means response in the unintended direction; inactive means score below 0.9.

Assay: CPHEA_Stoker_NIS_Cytotoxicity: Cytotoxicity Assessment for CPHEA's Radioactive Iodide Uptake (RAIU) Assay for Sodium/Iodide Symporter (NIS) Inhibition, Stoker and Laws Labs (AID 2283897);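 on AC50: active means loss of ATP signal versus DMSO meaning cytotoxicity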
Procedure: CPHEA_Stoker_NIS is a cell-based, single-readout assay that uses hNIS-HEK293T-EPA, a novel human kidney cell line expressing human NIS, with measurements taken at 2 hours after chemical dosing in a 96-well plate. This radioactive iodide uptake (RAIU) assay is used to identify inhibitors of NIS-mediated iodide uptake. A parallel cytoxicity assay (Cell Titer Glo, Promega) was also run in the same cell line.CPHEA_Stoker_NIS_Cytotoxicity is one of 2 assay components measured from the CPHEA_Stoker_NIS assay. It is designed to make measurements of atp content, a form of viability reporter, as detected with bioluminescence signals by Luciferase-coupled ATP quantitation technology.Data from the assay component CPHEA_Stoker_NIS_Cytotoxicity was analyzed at the endpoint, CPHEA_Stoker_NIS_Cytotoxicity, in the positive analysis fitting direction relative to DMSO as the negative control and baseline of activity. Using a type of viability reporter, measures of ATP content for loss-of-signal activity can be used to understand the viability. To generalize the intended target to other relatable targets, this assay endpoint is annotated to the cell cycle intended target family, where the subfamily is cytotoxicity.
hNIS-HEK293T-EPA cells were seeded with a MultiFlo FX dispenser (BioTek, Winooski, VT) into ScintiPlate-96 microplates (Perkin Elmer, Waltham, MA) at a density of 4.0x10^4 cells per well in 200uL growth media and incubated for 40 hours before experimentation. On day of the assay, carrier-free 125I (Perkin-Elmer, Waltham, MA; specific activity: 17.4Ci/mg) was diluted with Hanks' balanced salt solution (Sigma, St. Louis, MO) supplemented with 10mM HEPES (uptake buffer; pH 7.4) at 5uCi/mL (288pg 125I/mL uptake buffer; 2.30nM). The assay was initiated by washing cells twice with 200uL uptake buffer using a 96-well Tecan HydroSpeed plate washer (Tecan, Mannedorf, Switzerland). Uptake buffer (59.7uL) was then added back to each well. Chemical samples (350nL at 200X) were administered using the HDR tool as previously described to achieve a 1X chemical/0.5% final DMSO concentration with subsequent addition of 10uL of 125I dilution (final [125I]: 329pM; 2.88pg/well) for a final reaction volume of 70uL/well. Cells were incubated at room temperature for 2 hours and then washed twice with 200uL ice cold uptake buffer. All uptake buffer was aspirated from wells, plates were sealed, and read on a MicroBeta2 plate reader (Perkin Elmer, Waltham, MA) using a detection protocol to measure CPM corresponding to intracellular 125I concentration. Each chemical concentration (0.001, 0.01, 0.1, 1.0, 10, and 100uM) was assayed in triplicate with three independent biological replicate plates (3 sequential cell passages). Additionally, a concentration response of NaClO4 (0.001, 0.01, 0.1, 1.0, 10, and 100uM) served as a positive control inhibition curve on each RAIU assay plate. DMSO control wells were assayed on each plate as a measure of maximum iodide uptake for normalization and determination of intra- and inter-assay variation. (Toxicol In Vitro, 2017, 40:66-78).
With `C[C@H]1[C@H](c2ccc(Cl)cc2)SC(=O)N1C(=O)NC1CCCCC1` the outcome was “inactive”.
In the case of `O=S1OCC2C(CO1)C1(Cl)C(Cl)=C(Cl)C2(Cl)C1(Cl)Cl` (configuration not stated), the outcome is reported as “inactive”.
For `O=S(=O)(O)C(F)(F)C(F)(F)C(F)(F)C(F)(F)C(F)(F)C(F)(F)C(F)(F)C(F)(F)F`, the outcome was “inactive”.
In the case of `COc1nn(CSP(=S)(OC)OC)c(=O)s1`, the outcome is reported as “inactive”.
In the case of `N#Cc1c(Cl)c(Cl)c(Cl)c(C#N)c1Cl`, the outcome is reported as “inactive”.
For `CC1(C)C(C=C(Cl)Cl)C1C(=O)OC(C#N)c1ccc(F)c(Oc2ccccc2)c1` (configuration not stated), the outcome was “inactive”.
With `CCCN(CCOc1c(Cl)cc(Cl)cc1Cl)C(=O)n1ccnc1` the AC50 was 50 µM (active).
For `CCC(C)Nc1c([N+](=O)[O-])cc(C(C)(C)C)cc1[N+](=O)[O-]` (configuration not stated), the outcome was “inactive”.
With `CC(C)OC(=O)Nc1cccc(Cl)c1` the outcome was “inactive”.
For `CCc1ccc(C(=O)NN(C(=O)c2cc(C)cc(C)c2)C(C)(C)C)cc1`, the outcome was “inactive”.
With `Oc1ccc(Cl)cc1Cc1ccccc1` the AC50 was 24.9 µM (active) and 50 µM (active).
In the case of `CC(C)(C)C(O)/C(=C\c1ccc(Cl)cc1Cl)n1cncn1` (configuration not stated), the AC50 is reported as 50 µM (active).
In the case of `CC[C@H](C)[C@H]1O[C@]2(C=C[C@@H]1C)C[C@@H]1C[C@@H](C/C=C(\C)[C@@H](O[C@H]3C[C@H](OC)[C@@H](O[C@H]4C[C@H](OC)[C@@H](O)[C@H](C)O4)[C@H](C)O3)[C@@H](C)/C=C/C=C3\CO[C@@H]4[C@H](O)C(C)=C[C@@H](C(=O)O1)[C@]34O)O2` (tested in a mixture with another compound), the outcome is reported as “inactive”.
With `CCC(C)(NC(=O)c1cc(Cl)c(C)c(Cl)c1)C(=O)CCl` (configuration not stated) the outcome was “inactive”.
With `CCN(CC)C(=O)SCc1ccc(Cl)cc1` the outcome was “inactive”.
For `CCOC1Oc2ccc(OS(C)(=O)=O)cc2C1(C)C` (configuration not stated), the outcome was “inactive”.
With `CCCN(CCC)c1c([N+](=O)[O-])cc(C(F)(F)F)cc1[N+](=O)[O-]` the outcome was “inactive”.
With `COP(=S)(OC)Oc1ccc(SC)c(C)c1` the outcome was “inactive”.
With `O=C1c2ccccc2C(=O)N1SC(Cl)(Cl)Cl` the outcome was “inactive”.
With `ClC1C(Cl)C(Cl)C(Cl)C(Cl)C1Cl` (configuration not stated) the outcome was “inactive”.
For `C#CCN1C(=O)COc2cc(F)c(N3C(=O)C4=C(CCCC4)C3=O)cc21`, the AC50 was 50 µM (active).
For `CC1(c2ccc(Oc3ccccc3)cc2)OC(=O)N(Nc2ccccc2)C1=O` (configuration not stated), the AC50 was 5.4 µM (active).
